Assay outcomes (PubChem)
NPC1 prom act = NPC1 promoter activation. Huh7 NPC1 promoter luciferase reporter, 24 h. 2.4% of 320,000 active. Potency, µM (doses to about 9.22 µM), for inactives: at the highest dose activation, most hits filed as activators; further: % of control where 0% means no effect; nearly all actives have a fitted effect of over 60% in size
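Luminescence from an NPC1 promoter-driven luciferase reporter in stably transfected Huh7 cells was measured after 24 h compound treatment at 37 °C, followed by 10 min ambient incubation with luciferase detection reagent.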
FLuc counter = inhibits or activates purified firefly luciferase, miR-21 counter-screen | P08659 | purified FLuc, Km substrates, luminescence inhibition | Potency, µM (top dose mostly 57.5 µM), for inactives: top-dose activity change, negative = inhibition, actives largely listed as inhibitors | 6.9% of 360,000 active | AID 588342;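 further: plate controls were vehicle for no effect and reference inhibitor for full effect; nearly all actives have a fitted effect of over 55% in size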
Target sequence (P08659 whole entry, looked up): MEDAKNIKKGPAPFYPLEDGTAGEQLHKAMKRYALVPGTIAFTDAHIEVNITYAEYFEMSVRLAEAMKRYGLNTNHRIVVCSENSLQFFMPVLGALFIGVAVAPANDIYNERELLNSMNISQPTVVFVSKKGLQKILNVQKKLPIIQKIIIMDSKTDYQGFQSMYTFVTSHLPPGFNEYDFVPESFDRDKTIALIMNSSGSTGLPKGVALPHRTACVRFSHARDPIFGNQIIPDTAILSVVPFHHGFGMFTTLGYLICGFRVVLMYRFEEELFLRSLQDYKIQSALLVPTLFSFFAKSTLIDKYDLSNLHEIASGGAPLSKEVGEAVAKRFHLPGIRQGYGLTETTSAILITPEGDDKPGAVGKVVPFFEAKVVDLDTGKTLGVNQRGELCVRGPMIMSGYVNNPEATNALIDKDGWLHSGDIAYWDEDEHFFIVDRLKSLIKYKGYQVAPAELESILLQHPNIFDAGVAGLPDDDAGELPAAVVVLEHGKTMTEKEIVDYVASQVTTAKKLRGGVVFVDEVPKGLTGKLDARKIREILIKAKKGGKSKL
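Purified P. pyralis luciferase, 10 nM final, with Km-level 10 uM D-luciferin and 10 uM ATP in 50 mM Tris acetate pH 7.5, 10 mM Mg acetate, 0.01% Tween-20, 0.05% BSA; 6-point qHTS titration about 60 µM downward; luminescence read.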
ELG1 genotox = inducers of genotoxicity in HEK293T ELG1-luciferase cells. HEK293T ELG1-luciferase reporter, luminescence, 16 h. Potency, µM (titrated, usually from 46 µM), without a hit: top-dose activity change, positive = activation, most hits filed as activators. 1.3% of 330,000 active; further: % of control where 0% means no effect; nearly all actives have a fitted effect of over 60% in size
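Cells (2,000/well) expressing the ELG1-luciferase fusion are dosed by pin tool and kept 16 hr at 37 °C, 5% CO2. Signal comes from ONE-Glo luciferase reagent after 30 min at room temperature.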
ELG1 DNA repair = inhibitors of ELG1-dependent DNA repair in HEK293T cells; Potency, µM (highest dose often 46.1 µM), inactives show at the top dose activity change, negative = inhibition, actives largely listed as inhibitors; 2.3% of 330,000 active; HEK293T ELG1-luciferase reporter, luminescence, 16 h; DNA damage induced by 5-fluorouridine; further: on the % scale 0 is the no-effect control and ±100 the full control effect; nearly all actives have a fitted effect of over 55% in size
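In this reporter screen, reduction of luminescence relative to DMSO vehicle indicated activity. Compounds and 5-fluorouridine were added together to 2,000 cells per well, incubated for 16 hr at 37 °C, then developed with ONE-Glo.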
Rab9 prom act = activators of Rab9 promoter. Huh7 Rab9 promoter-luciferase reporter, luminescence, 24 h. Potency, µM (top dose mostly 9.22 µM), for inactives: at the top dose activation, negative = inhibition, actives largely listed as activators. 2.8% of 320,000 active. AID 485297; further: % of control where 0% means no effect; nearly all actives have a fitted effect of over 60% in size
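Luminescence from Amplite-detected luciferase (10 minutes, ambient) reports Rab9 promoter activation. Before that, stable Rab9-luciferase Huh7 cells (1500/well, reduced-serum OP-MEM I plus 10% FBS) were exposed to compound for 24 hours at 37C.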
SMN2 splice up = SMN2 splice variant enhancement | 2.8% of 210,000 active | Potency, µM (doses to about 46.1 µM), for inactives: top-dose activity change, positive = activation, hits mostly activators | AID 1458 | HEK293 SMN2-luciferase splicing reporter, luminescence, 30-36 h; further: % of control where 0% means no effect; nearly all actives have a fitted effect of over 55% in size
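qHTS luciferase splicing reporter: luminescence rises when SMN2 exon 7 is included in transfected HEK293 cells. Compound exposure lasted 30-36 h at 37C, with 4.5 mM final sodium butyrate as control, followed by a ONE-Glo read.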
Numbers without * were called inactive; ! = a repeat was not active; [ ] = another dose, or the depositor's remark. An excerpt weighted towards active compounds, which were near 9.2% of everything screened. The call rests on the fitted dose curve; in most records, active means well fitted curve in the direction sought with a large enough effect; inconclusive means small, poorly fitted or top-dose-only effect, or another doubt; inactive means no such curve, though single readings can be large; an effect the other way counts as inactive or inconclusive. Potency means the concentration at half of the fitted maximal effect.

Results for CCOC(=O)C1CCCN(C(=O)c2cccc(NC(=O)c3nsc4ccccc34)c2)C1 (stereo not drawn) ?
FLuc counter: 9.5µM*

Results for CC(C)Cn1c(N)c(C(=O)CSc2nnc(C3CC3)n2C2CC2)c(=O)n(C)c1=O ?
NPC1 prom act: 0%; FLuc counter: -3%; ELG1 genotox: 1%; ELG1 DNA repair: 0%; Rab9 prom act: -1%

Results for O=C(O/N=C1\CCCc2ccccc21)c1cccc(Cl)c1 ?
NPC1 prom act: 0%; FLuc counter: 3µM*; ELG1 genotox: -2%; ELG1 DNA repair: 12%; Rab9 prom act: -9%; SMN2 splice up: -1%

How did CC(=O)c1sc(NC(=O)c2cc(-c3ccccc3)nn2-c2ccccc2)nc1C do in these assays?
NPC1 prom act: -5%; FLuc counter: 2%; ELG1 genotox: -15%; ELG1 DNA repair: 15µM*; Rab9 prom act: -3%; SMN2 splice up: -28%

Results for COc1ccccc1N1CCN(C(=O)COc2ccc(Cl)cc2Br)CC1 ?
NPC1 prom act: -5%; FLuc counter: -10%; ELG1 genotox: -13%; ELG1 DNA repair: inconclusive; Rab9 prom act: 4%; SMN2 splice up: -4%

What do the screens show for `COc1ccc2oc(C(=O)OCC(=O)NCCc3ccccc3)c(C)c2c1`?
NPC1 prom act: 0%; FLuc counter: -3%; ELG1 genotox: 17%; ELG1 DNA repair: -2%; Rab9 prom act: 10%

What do the screens show for `Cc1nc(SCc2ccccc2)nc2c1CCC2`?
NPC1 prom act: inconclusive; FLuc counter: 17µM*; ELG1 genotox: inconclusive; ELG1 DNA repair: inconclusive; Rab9 prom act: inconclusive; SMN2 splice up: 11µM*

What do the screens show for `Cc1ccc(NC(=O)c2nc(S(=O)(=O)Cc3ccccc3C)ncc2Cl)cc1C`?
NPC1 prom act: -24%; FLuc counter: 11µM*; ELG1 genotox: -17%; ELG1 DNA repair: inconclusive; Rab9 prom act: -16%

What do the screens show for `CCCN1CCN(C(=O)c2noc3c2COc2ccc(C)cc2-3)CC1`?
NPC1 prom act: 3%; FLuc counter: -14%; ELG1 genotox: 3%; ELG1 DNA repair: inconclusive; Rab9 prom act: -1%

What do the screens show for `COc1ccc(-n2nc(C(=O)N3CCN(c4ccc(F)cc4)CC3)c3ccccc3c2=O)c(OC)c1`?
NPC1 prom act: 9%; FLuc counter: 6%; ELG1 genotox: -7%; ELG1 DNA repair: 9.2µM*; Rab9 prom act: 1%; SMN2 splice up: -5%

Results for CCOC(=O)c1ccc(NC(=S)NCCC2=CCCCC2)cc1 ?
NPC1 prom act: -1%; FLuc counter: 7%; ELG1 genotox: -3%; ELG1 DNA repair: -25%; Rab9 prom act: 4%; SMN2 splice up: -85%

What do the screens show for `Nc1nc2ccc(OC(F)(F)F)cc2s1`?
NPC1 prom act: 10µM*!; FLuc counter: inconclusive; ELG1 genotox: 16%; ELG1 DNA repair: inconclusive; Rab9 prom act: 10µM*!; SMN2 splice up: inconclusive

Results for O=C1NN(c2ccccc2)C(=O)/C1=C/c1cccs1 ?
NPC1 prom act: -4%; FLuc counter: 19µM*; ELG1 genotox: 1%; ELG1 DNA repair: inconclusive; Rab9 prom act: -10%; SMN2 splice up: 3%

What do the screens show for `O=C(Nc1ccc(N2CCN(C(=O)c3cccs3)CC2)cc1)c1cccc(F)c1`?
NPC1 prom act: -3%; FLuc counter: -6%; ELG1 genotox: -11%; ELG1 DNA repair: 15µM*; Rab9 prom act: 3%

How did COc1ccccc1OCCNC(=O)c1ccc2c(c1)OCCO2 do in these assays?
NPC1 prom act: 3.2µM*; FLuc counter: inconclusive; ELG1 genotox: inconclusive; ELG1 DNA repair: inconclusive; Rab9 prom act: 2.2µM*

What do the screens show for `CCOc1ccc(OCc2cccc(C(=O)O)c2)cc1`?
NPC1 prom act: -22%; FLuc counter: 0.017µM*; ELG1 genotox: -29%; ELG1 DNA repair: inconclusive; Rab9 prom act: -25%; SMN2 splice up: 0.032µM*

How did COc1ccc2nc(/C=N/NC(=O)CCCCCNC(=O)OC(C)(C)C)ccc2c1 do in these assays?
NPC1 prom act: 3.2µM*; FLuc counter: 11µM*; ELG1 genotox: 4%; ELG1 DNA repair: inconclusive; Rab9 prom act: 4µM*

What do the screens show for `COc1ccc(NC(=O)c2ccccc2O)c(OC)c1`?
NPC1 prom act: inconclusive; FLuc counter: 9.5µM*; ELG1 genotox: 11µM*; ELG1 DNA repair: inconclusive; Rab9 prom act: 3.2µM*; SMN2 splice up: inconclusive

Results for CC(C)(C)c1ccc(C(=O)Nc2ccc(NC(=O)c3ccc(Cl)c(Cl)c3)cc2)cc1 ?
FLuc counter: 1%; SMN2 splice up: -8%

What do the screens show for `CC1=C(C)CC(C(=O)Nc2ccc(C(=O)N3CCOCC3)cc2)C(C(=O)O)C1` (stereo not drawn)?
NPC1 prom act: -1%; FLuc counter: -14%; ELG1 genotox: 1%; ELG1 DNA repair: -4%; Rab9 prom act: -8%; SMN2 splice up: -1%

Results for CCOc1ccc(CN(C)C(=O)CNC(=O)c2ccc3ccccc3c2)cc1OC ?
NPC1 prom act: -1%; FLuc counter: 3%; ELG1 genotox: -3%; ELG1 DNA repair: -3%; Rab9 prom act: -3%

How did Cn1nc(C(=O)NNC(=O)c2ccc(Cl)c(S(N)(=O)=O)c2)c2ccccc2c1=O do in these assays?
NPC1 prom act: 0%; FLuc counter: 5%; ELG1 genotox: 2%; ELG1 DNA repair: 26%; Rab9 prom act: 5%

Results for C/C(=N\NC(=O)c1cccc([N+](=O)[O-])c1)c1ccco1 ?
NPC1 prom act: 2%; FLuc counter: -12%; ELG1 genotox: 4%; ELG1 DNA repair: inconclusive; Rab9 prom act: 1%

How did COc1ccccc1NC(=O)CSc1nnnn1-c1ccccc1F do in these assays?
NPC1 prom act: 0%; FLuc counter: -17%; ELG1 genotox: 4%; ELG1 DNA repair: -7%; Rab9 prom act: 0%

Results for CCCCc1nnc(NC(=O)c2ccc3c(=O)n4c(nc3c2)CCC4)s1 ?
NPC1 prom act: -2%; FLuc counter: -1%; ELG1 genotox: 1%; ELG1 DNA repair: 0%; Rab9 prom act: 2%

Results for O=C1CC(/C=C/c2ccc(Cl)cc2)=Nc2ccccc2N1 ?
NPC1 prom act: 2.2µM*; FLuc counter: 4.3µM*; ELG1 genotox: inconclusive; ELG1 DNA repair: inconclusive; Rab9 prom act: 1.3µM*

What do the screens show for `COc1cccc(-c2cc(C(=O)Nc3c(C)nn(Cc4ccccc4)c3C)no2)c1`?
NPC1 prom act: -5%; FLuc counter: 1%; ELG1 genotox: -20%; ELG1 DNA repair: 21µM*; Rab9 prom act: -13%; SMN2 splice up: -55%

How did Cc1cccnc1NC(=O)c1cccc(S(=O)(=O)N2CCCc3ccccc32)c1 do in these assays?
NPC1 prom act: 0%; FLuc counter: -2%; ELG1 genotox: -3%; ELG1 DNA repair: inconclusive; Rab9 prom act: 6%
